The record followed here is ChEMBL document CHEMBL3988442, “University of Dundee, Small-Polar-MMV Screening Library” (2021).

Hit rate of the full screen: of about 38,000 compounds, about 1,200 (3.2%) showed an effect of 50% or more. The median lay at about -58%. For the sample, strong results were picked, then their nearest neighbours and some compounds at random.

In this assay the test system is Plasmodium falciparum. As to the kind of experiment: Calibr Malaria Delayed Death Assay SOP. More on the design: scale not given: in the data most compounds retested in dose-response had high values. Particulars: concentration 4.99e-06 (unit not given; other assays of the set use mol/L). The class given is functional, organism-based.
In the case of `CS(=O)(=O)NC(=O)c1nnn(-c2cccc(F)c2)c1C1CC1`, the “Percent Effect” value is recorded as -54.99%.
As to `CC(=O)NCCCNCc1ccc(Cl)c2cccnc12`, the “Percent Effect” value was -40.58%.
Then `CN(C)C(=O)N1CCCC2(CCN(Cc3ccc(Cl)c(F)c3)C2)C1` (stereo not drawn), with 40.95%; and `Cc1ccc(NC(=O)CN2CCC(OCC3CCCO3)CC2)c(C)c1` (stereo not drawn), with -25%; and `CCn1cc(NC(=O)NCC(C)N(C)C)cn1` (stereo not drawn), with -90.57%.
In the case of `Fc1cccc(-n2cc(CN3CCCCC3CCn3ccnc3)cn2)c1` (stereo not drawn) it was 67.59%; in that of `CN(C)Cc1ccccc1CN(C)c1ncnc2[nH]ccc12`, 27.74%; in that of `Cc1n[nH]cc1CNCc1cccc(OCC(F)(F)F)c1.Cl`, 56.25%.
For `CC(C)C(=O)N1CCN(CC(O)c2cc(Cl)ccc2Cl)CC1` (stereo not drawn), the “Percent Effect” value is -47.78%.
With `CC(C)(C)c1n[nH]c(C2CN(C(=O)Cn3ccccc3=O)CCO2)n1` (stereo not drawn), the “Percent Effect” value is on record as -54.87%.
For `Fc1ccc(CN2CCC3(CC2)CCN(c2ncccn2)CC3)cc1.O=C(O)C(F)(F)F.O=C(O)C(F)(F)F`, the “Percent Effect” value is listed as 52.71%.
In the case of `COCCO[C@H]1CCN(Cc2cccnc2)[C@H]1Cc1cccnc1.O=C(O)C(F)(F)F.O=C(O)C(F)(F)F.O=C(O)C(F)(F)F` it was 3.1%; in that of `O=C1CCCN1Cc1ncn2c1CN(C(=O)C1CC=CC1)CCC2`, -7.909%.
Turning to `COc1cc2nc(C)n(CC(=O)NCCC(C)C)c(=O)c2cc1OC`, the “Percent Effect” value was -84.85%.
In the case of `COCC(O)CN(C)c1ccnc2cc(F)ccc12` (stereo not drawn) it was -53.9%; in that of `C[C@@H]1CN(Cc2ccncc2)C[C@]1(C)O`, -25.52%.
In the case of `CC(OCC(F)(F)F)C(=O)N1CCOCC1` (stereo not drawn) it was -69.84%; in that of `CS(=O)(=O)NC[C@H]1Cn2c(-c3ccccc3)cnc2CO1`, -22.21%; in that of `Clc1snnc1CN1CCN(c2nccs2)CC1`, -49.26%.
Turning to `O=C1NC(C(=O)NCc2cccnc2Oc2ccc(F)c(F)c2)CO1` (stereo not drawn), the “Percent Effect” value is given as -127.9%.
Then `COCCn1cnc2ccc(NC(=O)CCCn3cccn3)cc2c1=O`, with -21.82%; and `CCCC(=O)N1CCc2c(CNS(C)(=O)=O)cncc2C1.Cl`, with -54.25%; and `CCc1ccsc1C(=O)N1CCCN(Cc2cnn(CC)c2)CC1`, with -131.2%.
In the case of `COc1ncccc1CN1C[C@@H]2OCCN(CCN(C)C)[C@@H]2C1.O=C(O)C(F)(F)F.O=C(O)C(F)(F)F.O=C(O)C(F)(F)F` it was -6.564%.
With `CNc1cc(C)nc(N2C[C@@H](C(=O)O)[C@H](C3CC3)C2)n1`, the “Percent Effect” value is reported as -82.68%.
Take `Cc1ccc(CN2CCC3(CCN(S(=O)(=O)c4ccccc4)C3)C2)o1` (stereo not drawn): the “Percent Effect” value turned out to be 79.54%.
`O=C(CN1CCCC1Cn1cncn1)NCC1(c2ccccc2)CC1` (stereo not drawn): the “Percent Effect” value was -28.68%.
Then `COc1ccc(CN2CCC(C(N)=O)CC2)cc1SC(F)(F)F`, with 63.84%.
